D1 agonist: human D1 receptor agonism | P21728 | HEK293 T-REx D1 cells, calcium flux, agonist mode | activation, % at 2 µM | 360,000 compounds, 1% hits | AID 504660; note: 0% is about no effect
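Tetracycline-induced HEK293 TREx D1 cells, force-coupled to calcium signalling, were dye-loaded with a no-wash calcium kit. Compound was pin-added after a 10 s baseline. Fluorescence was read kinetically at 1 cycle/s for 180 s, with calcium rises flagged as agonism.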
D1 PAM: human D1 dopamine receptor positive modulation; P21728; HEK293 TREx D1 cells, calcium flux, dopamine EC20 potentiation; potentiation, % at 10 µM; 360,000 compounds, 0.036% hits; AID 504651; in the data active = potentiation above about 30%; note: 0% is about no effect
TRHR PAM: TRH receptor (human) allosteric enhancement; enhancement, % at 2 µM; TRHR cells, fluo-8 calcium fluorescence, EC20 TRH enhancement; P34981; 360,000 compounds, 0.66% hits; in the data active = enhancement above about 30%; note: 0% is about no effect
Target sequence (P34981 whole entry, looked up): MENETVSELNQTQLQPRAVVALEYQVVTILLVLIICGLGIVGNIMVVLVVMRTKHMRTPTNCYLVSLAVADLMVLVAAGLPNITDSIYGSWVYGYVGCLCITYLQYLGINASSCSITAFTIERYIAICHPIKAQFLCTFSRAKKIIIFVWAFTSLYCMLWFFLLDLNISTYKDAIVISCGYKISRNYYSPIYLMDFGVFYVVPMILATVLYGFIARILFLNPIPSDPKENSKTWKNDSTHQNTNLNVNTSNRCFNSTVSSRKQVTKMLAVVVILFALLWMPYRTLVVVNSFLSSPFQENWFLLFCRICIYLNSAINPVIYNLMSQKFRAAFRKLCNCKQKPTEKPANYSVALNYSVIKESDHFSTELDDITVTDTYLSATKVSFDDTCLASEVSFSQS
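Enhancer read-out: after compound pinning and an initial kinetic agonist-mode read, an EC20 of TRH (10 nM final) was injected and fluo-8 calcium signal (Ex 480/Em 530) followed at 1 s/cycle for 100 cycles in TRHR-expressing cells.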
D1 antagonist: human D1 dopamine receptor antagonism; P21728; HEK293 TREx D1 cells, calcium flux, dopamine EC80; hits give low values; activity change, negative = inhibition, % at 10 µM; 360,000 compounds, 3.2% hits; in the data active = activity change below about -30%; note: % is set by controls: 0 for no effect and ±100 for the full control effect
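Cells carrying a force-coupled, tetracycline-inducible human D1 receptor report calcium flux. Each well gets a 10 s baseline, compound with 180 s monitoring, then an EC80 dopamine stimulus with a second 180 s kinetic read.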
TRHR ag: agonists of human TRH receptor | P34981 | TRHR cells, calcium flux fluo-8, FDSS agonist mode | activation, % at 2 µM | 360,000 compounds, 0.18% hits | AID 493084; note: 0% is about no effect
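TRHR-expressing cells loaded with fluo-8 calcium dye; 23 nL library compound pin-transferred, kinetic FDSS fluorescence (Ex 480/Em 530) recorded about 180 s for agonist-induced calcium release, before a 10 nM TRH EC20 addition for potentiator mode.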
* hit, by the source's call; . = no result shown; ! = not confirmed by another sample. Sampled rows, rich in hits. Any-hit rate of the full collection: about 4.7%. Cut-off read from the data, not from the text of the source, unless noted: active = activation above about 30%; inactive = the rest.

SMILES	D1 agonist	D1 PAM	TRHR PAM	D1 antagonist	TRHR ag
O=c1c2ccccc2nc(CSc2nnnn2-c2ccccc2)n1-c1ccccc1Cl	2.9	-1.1	-0.9	-35.3*	-0.4
O=C(C1CCN(S(=O)(=O)c2cccc3cccnc23)CC1)N1CC=C(c2ccccc2)CC1	0.8	-1.5	19.7	-43.6*	-0.9
COC(=O)CCCC1=CC2=CC(=O)C(C)(OC(=O)c3cccs3)C(=O)C2=CN1CCCCO (stereo unspecified)	5.5	-3.4	-3.5	11.3	0.2
CC(=O)c1ccc(NC(=O)c2ccc3c(=O)n4c(nc3c2)CCCCC4)cc1	10.3	-3.7	0.3	-44.5*	-0.2
O=S(=O)(c1ccccc1)c1nnn2c1nc(NCc1ccc(Cl)cc1)c1sccc12	0.3	-5.2	27.9	-33.6*	0.1
CCCCOC(=O)Cn1c(=O)n(CC(=O)OCCCC)c2ccccc21	1.4	2.9	-1.4	-7.7	-0.5
Cc1ccc2nc(NC(=O)COC(=O)c3ccco3)sc2c1	1.5	-8.3	2.2	-5.9	0.1
Cc1cc(/C=C2\SC(=S)N(Cc3ccco3)C2=O)c(C)n1-c1ccccc1	30.7*	-1.4	6.3	-20.0	10.4
CCOc1ccc(N(CC(=O)Nc2ccc(C)c(C)c2)S(=O)(=O)c2c(C)noc2C)cc1	2.9	-3.1	-9.7	-10.4	0.4
CC(=O)c1c(C)n(-c2ccc(Cl)cc2)c2ccc(O)cc12	2.6	-0.4	38.9*	-5.4	-0.3
Oc1ccc(Br)cc1CNc1cnc2ccccc2c1	7.6	-2.6	-1.9	-6.1	0.2
Cc1ccc(Cl)cc1NC(=S)N(CCCN1CCOCC1)Cc1ccccn1	0.1	0.0	14.1	-74.4*	0.2
CCS(=O)(=O)NCCc1csc(-c2cccnc2)n1	-0.3	4.3	-3.4	-35.9*	0.7
CCNC(=O)CCCN1C(=O)CCn2nc(-c3cccn3C)cc21	-0.2	-2.2	1.5	-1.4	0.3
CC(C)CN1CN(Cc2ccccc2)CNC1=S	0.2	0.2	4.6	-31.1*	-0.3
O=c1c2cc(NC(=S)NC3CCCCC3)ccc2nc2n1CCCCC2	3.8	-5.6	0.4	-4.5	-1.2
Cc1cc(C)c2[nH]c(=O)c(CN(Cc3cccs3)C(=S)NCC3CCCO3)cc2c1 (stereo unspecified)	-0.7	-6.1	-3.0	-31.3*	-0.7
CC(=O)Oc1ccc(N2C(=O)c3cccc4c([N+](=O)[O-])ccc(c34)C2=O)cc1	2.1	-7.5	19.6	-41.4*	1.0
COc1ccccc1NS(=O)(=O)c1cccc(C(=O)NC2CCN(Cc3ccccc3)CC2)c1	18.1	-7.3	-5.3	-36.6*	-0.3
CN1CCN(c2nc3nonc3nc2N2CCN(C)CC2)CC1	0.3	1.8	32.5*	8.3	0.2
COc1ccccc1C(=O)NC(=O)CSc1nncn1C(C)C	-0.9	3.5	-6.0	2.0	0.8
Cc1cccc(C)c1NC(=O)CSc1nc2ccccc2c2nc(CCc3c(C)n[nH]c3C)nn12	2.1	0.1	0.6	-46.2*	0.1
Cc1ccc(-n2ncc3c(NCCCc4ccccc4)ncnc32)cc1	2.9	-2.5	0.2	-16.9	0.7
CCOC(=O)C1=CC[C@]2(C)c3c(c4ccccc4n3C)C(=O)C1N2C	2.3	-7.7	-6.4	-45.2*	-0.5
O=C(CN1C(=O)CC(c2ccc(F)cc2)=Nc2ccccc21)NCc1ccccc1Cl	3.1	1.8	-2.5	-46.2*	1.0
SMILES	D1 agonist	D1 PAM	TRHR PAM	D1 antagonist	TRHR ag
COc1cccc(Nc2nc3cc(C)ccc3nc2NS(=O)(=O)c2ccc(Cl)cc2)c1	57.8*	-4.2	-1.4	-50.1*	6.1
COCCn1nc2cc(C(=O)NCC34CC5CC(CC(C5)C3)C4)ccc2c1OC	-0.4	5.7	0.1	-32.2*	-0.5
N#Cc1ccc(NC(=O)COC(=O)CSc2nnc(-c3ccc(Cl)cc3)o2)cc1	9.6	-6.8	-9.0	-37.4*	-0.1
Cc1cc2c(s1)c1cnn(Cc3ccc(Cl)cc3)c(=O)c1n2C	4.3	-5.1	-0.2	-8.7	0.0
COc1ccc(NCc2cc3cc4c(cc3n(CC(=O)Nc3ccc(C)cc3C)c2=O)OCO4)cc1	1.5	0.1	-4.2	9.1	2.2
CCCNC(=O)CCNS(=O)(=O)c1ccc2c(c1)c(=O)n(C)c(=O)n2C	0.6	-3.8	15.9	-4.3	1.1
Cc1oc(-c2ccc(Cl)cc2)nc1CN1CCCC(C(=O)NCCc2ccccc2)C1 (stereo unspecified)	6.8	-4.0	7.4	-3.8	-0.5
CCOC(=O)c1ccc(NC(=S)NCCc2ccccc2)cc1	27.6	-6.6	-0.3	-38.3*	0.9
NC(=S)N/N=C/c1cccc(O)c1O	0.6	-3.2	18.2	4.4	0.0
CC(C)c1ccc(N(CC(=O)NCc2ccco2)C(=O)CCC(=O)Nc2ccccn2)cc1	-3.0	-2.3	39.2*	23.3	-0.2
Cc1ccc(Cl)cc1N1CCN(C(=O)c2cn(C)c3ccc(S(=O)(=O)N4CCCCC4)cc3c2=O)CC1	0.4	-0.1	-9.3	16.0	-0.4
CCOC(=O)/C=C1\CN(C(C)c2ccccc2)S(=O)(=O)c2ccccc21 (stereo unspecified)	-0.5	-2.5	-1.9	-4.2	0.2
COc1ccccc1CN1CCC(CNC(=O)c2cnn(-c3ccc(Cl)cc3)c2C2CCN(C(=O)OC(C)(C)C)CC2)CC1	31.2*	-5.9	15.9	-0.8	1.9
CCCc1cc(C(=O)OC)c(NC(=O)CCCC(=O)O)s1	2.0	3.3	35.9*	-0.8	0.1
COC(=O)C1=CN(Cc2ccc(F)cc2)C=C(C(=O)OC)C1c1cc(OC)c(OC)c(OC)c1	0.1	-8.4	-1.3	-40.9*	-0.1
CCc1ccc(CNC(=O)COc2cc(=O)n(CC)c3ccccc23)cc1	-0.5	0.2	-0.5	10.0	0.0
CCn1c(CNC(=O)Cc2ccc(OC)cc2)nnc1SCC(=O)NC1CCCCC1	0.4	-5.3	-3.3	-39.1*	-0.3
CC(=O)c1ccc(NC(=S)NCCc2cccc(Cl)c2)cc1	21.7	-6.2	-0.5	-37.1*	1.1
Cc1ccc(-c2cc(C(=O)OCC(=O)N(C)c3c(N)n(Cc4ccccc4)c(=O)[nH]c3=O)c3ccccc3n2)o1	0.4	1.0	-4.7	-19.4	-0.2
Cc1c(CCNC(=O)c2ccc(Br)o2)sc2nc(-c3ccc(Cl)cc3)nn12	2.5	-3.2	-1.0	.	0.3
Cc1csc(N/N=C/c2ccc([N+](=O)[O-])cc2)n1	7.4	-0.7	-1.6	-35.2*	1.7
O=S(=O)(c1cccc(Cl)c1)c1nnn2c1nc(NCc1ccc3c(c1)OCO3)c1sccc12	2.2	-3.6	5.1	-3.6	0.0
Cc1cccc(-n2ncc(C(=O)N3CCOCC3)c2C2CCN(C(=O)OC(C)(C)C)CC2)c1	0.6	-4.7	14.4	-76.7*	1.0
